Results published in the supplement of paper PMC12645437, “Orthogonal IMiD-Degron Pairs Induce Selective Protein Degradation in Cells” (ACS Chemical Biology, 2025).
Whole data set: some 8,300 sequences, median “log2 fold change of degron read counts, EGFP-low vs EGFP+ sorted cells (limma voom), compound-induced degradation” near -1.1, cut for the highest 2% near 3.2. What follows is part of a selection rich in the highest values, with near analogues and random picks from the rest.

T1: CRBN, Q96SW2
T1 chain: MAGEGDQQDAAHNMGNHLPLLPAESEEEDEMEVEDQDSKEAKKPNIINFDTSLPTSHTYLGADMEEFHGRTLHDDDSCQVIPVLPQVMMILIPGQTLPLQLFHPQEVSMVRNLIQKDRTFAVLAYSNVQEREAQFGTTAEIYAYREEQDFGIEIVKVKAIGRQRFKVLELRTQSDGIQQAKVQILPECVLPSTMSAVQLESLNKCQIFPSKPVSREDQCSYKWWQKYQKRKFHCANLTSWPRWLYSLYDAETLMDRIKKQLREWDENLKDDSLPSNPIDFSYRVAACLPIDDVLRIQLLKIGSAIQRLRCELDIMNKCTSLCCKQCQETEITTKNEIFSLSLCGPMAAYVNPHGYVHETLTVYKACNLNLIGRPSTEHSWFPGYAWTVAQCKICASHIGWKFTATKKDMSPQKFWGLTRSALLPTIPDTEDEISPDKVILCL


Biological target: T1, CRBN, Q96SW2
Experiment: log2 fold change of degron read counts, EGFP-low vs EGFP+ sorted cells (limma voom), compound-induced degradation; higher = more compound-induced degradation of the degron-EGFP fusion; degrons are variants of IKZF1/3 zinc finger 2; compound dose not given here
Details: Jurkat, 18 h
[1] = compound: compound 19 (5-tert-butyl-thalidomide)
[2] = compound: compound 22 (5-morpholino-thalidomide)
[3] = compound: compound 33 (diphenyl IMiD analogue)
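Also: pooled lentiviral library of zinc finger degron-EGFP fusions in mCherry-positive Jurkat cells, FACS-sorted after compound exposure, with degron abundance counted by next-generation sequencing.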

Sequence	log2 fold change of degron read counts [1]	log2 fold change of degron read counts [2]	log2 fold change of degron read counts [3]	log2 fold change of degron read counts (compound: thalidomide)
FVCEICGRRFTQKGNLLRHIKL [46F_47V_49E_50I_52G_53R_54R_55F_67L_, Q9UKT9]	-1.38	-0.295	-0.924	1.44
LWCPICGFICTQKGNLLRHIKL [46L_47W_49P_50I_52G_53F_54I_55C_67L_, Q9UKT9]	2.27	2.7	2.35	1.24
FNCEQCGAQFTQKGNLLRHIKL [46F_47N_49E_50Q_52G_53A_54Q_55F_67L_, Q9UKT9]	-1.51	-2.31	-2.13	-2.22
LTCNQCGFMCTQKGNLLRHIKL [46L_47T_49N_50Q_52G_53F_54M_55C_67L_, Q9UKT9]	-2.05	-1.99	-2.04	-1.23
FFCNQCGAKFTQKGNLLRHIKL [46F_47F_49N_50Q_52G_53A_54K_55F_67L_, Q9UKT9]	-0.805	-0.929	-1.59	-1.91
FDCNVCGAPFTQKGNLLRHIKL [46F_47D_49N_50V_52G_53A_54P_55F_67L_, Q9UKT9]	-1.08	-1.02	-1.22	-0.873
LDCEICGFRCTQKGNLLRHIKL [46L_47D_49E_50I_52G_53F_54R_55C_67L_, Q9UKT9]	0.949	-0.499	-0.616	0.426
LYCEICGFRCTQKGNLLRHIKL [46L_47Y_49E_50I_52G_53F_54R_55C_67L_, Q9UKT9]	3.55	3.9	2.17	1.9
LWCEICGFRCTQKGNLLRHIKL [46L_47W_49E_50I_52G_53F_54R_55C_67L_, Q9UKT9]	3.39	3.5	2.48	1.8
LSCEICGFRCTQKGNLLRHIKL [46L_47S_49E_50I_52G_53F_54R_55C_67L_, Q9UKT9]	2.82	2.76	0.517	1.83
LTCEICGFRCTQKGNLLRHIKL [46L_47T_49E_50I_52G_53F_54R_55C_67L_, Q9UKT9]	1.66	2.1	1.15	2.73
LMCEICGFRCTQKGNLLRHIKL [46L_47M_49E_50I_52G_53F_54R_55C_67L_, Q9UKT9]	0.992	0.81	2.15	2.41
LVCEICGFRCTQKGNLLRHIKL [46L_47V_49E_50I_52G_53F_54R_55C_67L_, Q9UKT9]	2.5	2.55	1.39	3.28
LCCEICGFRCTQKGNLLRHIKL [46L_47C_49E_50I_52G_53F_54R_55C_67L_, Q9UKT9]	2.36	2.33	1.37	2.65
LHCEICGFRCTQKGNLLRHIKL [46L_47H_49E_50I_52G_53F_54R_55C_67L_, Q9UKT9]	2.71	2.4	1.3	1.88
LACEICGFRCTQKGNLLRHIKL [46L_47A_49E_50I_52G_53F_54R_55C_67L_, Q9UKT9]	3.5	2.79	0.159	1.41
LGCEICGFRCTQKGNLLRHIKL [46L_47G_49E_50I_52G_53F_54R_55C_67L_, Q9UKT9]	2.14	1.52	-0.383	0.468
LNCEICGFRCTQKGNLLRHIKL [46L_47N_49E_50I_52G_53F_54R_55C_67L_, Q9UKT9]	1.31	0.0636	-0.877	0.378
FQCNQCGREFTQKGNLLRHIKL [46F_47Q_49N_50Q_52G_53R_54E_55F_67L_, Q9UKT9]	-3.47	-3.04	-3.68	-2.95
FDCEQCGACFTQKGNLLRHIKL [46F_47D_49E_50Q_52G_53A_54C_55F_67L_, Q9UKT9]	-1.94	-2.86	-2.08	-2.3

Sequence	log2 fold change of degron read counts [1]	log2 fold change of degron read counts [2]	log2 fold change of degron read counts [3]	log2 fold change of degron read counts (compound: thalidomide)
FGCDICGAAFTQKGNLLRHIKL [46F_47G_49D_50I_52G_53A_54A_55F_67L_, Q9UKT9]	1.51	0.584	0.961	-0.234
LLCPICGFPCTQKGNLLRHIKL [46L_47L_49P_50I_52G_53F_54P_55C_67L_, Q9UKT9]	-0.669	1.1	1.61	2.14
FDCNQCGATFTQKGNLLRHIKL [46F_47D_49N_50Q_52G_53A_54T_55F_67L_, Q9UKT9]	-2.56	-3.15	-3.02	-2.62
FWCPICGHRFTQKGNLLRHIKL [46F_47W_49P_50I_52G_53H_54R_55F_67L_, Q9UKT9]	-0.606	0.31	-0.595	-0.478
LACNQCGFFCTQKGNLLRHIKL [46L_47A_49N_50Q_52G_53F_54F_55C_67L_, Q9UKT9]	-0.913	-1.22	-1.37	-0.847
FHCEICGRPFTQKGNLLRHIKL [46F_47H_49E_50I_52G_53R_54P_55F_67L_, Q9UKT9]	1.69	0.386	0.306	-0.468
FTCSVCGHSFTQKGNLLRHIKL [46F_47T_49S_50V_52G_53H_54S_55F_67L_, Q9UKT9]	-2.98	-3.17	-2.89	-2.9
FWCEVCGALFTQKGNLLRHIKL [46F_47W_49E_50V_52G_53A_54L_55F_67L_, Q9UKT9]	2.17	2.69	1.86	-0.0715
FWCEVCGARFTQKGNLLRHIKL [46F_47W_49E_50V_52G_53A_54R_55F_67L_, Q9UKT9]	3.36	3.82	1.63	1.59
FWCEVCGADFTQKGNLLRHIKL [46F_47W_49E_50V_52G_53A_54D_55F_67L_, Q9UKT9]	-0.303	0.852	-0.582	-1.26
FCCEVCGARFTQKGNLLRHIKL [46F_47C_49E_50V_52G_53A_54R_55F_67L_, Q9UKT9]	3.05	3.02	1.45	2.9
FYCEVCGARFTQKGNLLRHIKL [46F_47Y_49E_50V_52G_53A_54R_55F_67L_, Q9UKT9]	3.84	3.8	2.26	1.95
FFCEVCGALFTQKGNLLRHIKL [46F_47F_49E_50V_52G_53A_54L_55F_67L_, Q9UKT9]	2.55	2.63	1.79	0.407
FFCEVCGARFTQKGNLLRHIKL [46F_47F_49E_50V_52G_53A_54R_55F_67L_, Q9UKT9]	3.78	3.71	1.69	2.19
FECEVCGARFTQKGNLLRHIKL [46F_47E_49E_50V_52G_53A_54R_55F_67L_, Q9UKT9]	1.13	-0.689	1.27	3.29
FYCEVCGADFTQKGNLLRHIKL [46F_47Y_49E_50V_52G_53A_54D_55F_67L_, Q9UKT9]	0.695	1.02	0.125	-1.36
FYCEVCGALFTQKGNLLRHIKL [46F_47Y_49E_50V_52G_53A_54L_55F_67L_, Q9UKT9]	3.18	3.03	2.24	0.431
FICEVCGARFTQKGNLLRHIKL [46F_47I_49E_50V_52G_53A_54R_55F_67L_, Q9UKT9]	0.108	2.04	1.51	2.6
FDCEVCGARFTQKGNLLRHIKL [46F_47D_49E_50V_52G_53A_54R_55F_67L_, Q9UKT9]	3.09	1.52	0.571	2.08
